In PMC11062922 (Nature Chemical Biology, 2023) one finds potency estimated from few doses data, which are given here for one compound.

The test has as its system GSPT1;GSPT2. The arrangement: species or system human, MV4-11 + K-562 + COLO205 + SK-N-BE2 + OVCAR-8. The conditions noted are these: read-out: apparent Kd; compound concentrations: 100 nM and 1000 nM (sheet 'Samples'), CATDS: 3.5728111751545999E-2; n = 1.

The structures appear in SMILES notation.

As for `CCC(CC)(CC)n1cnc2c(N)ncnc21` [SKF-97620], the potency estimated from few doses was 655 nM.
